# According to PubChem BioAssay (EPA / NIEHS):
# The source made the active and inactive calls. How the source made its calls: active means hit-call score of the fitted dose curve at least 0.9, where 1 is the maximum; inactive means score below 0.9.
# Test: Tanguay_ZF_120hpf_BRN: Oregon State University Tanguay Lab 120 Hour Post-fertilization zebrafish Assay for Brain Region Malformation (AID 2284402)
# In short: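 Dechorionated wild-type Tropical 5D zebrafish embryos exposed statically from 6 to 120 hpf at 28C, one per well, 0.64% DMSO final. Brain malformation scored at 120 hpf by brightfield as present/absent; dead embryos not scored.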
row,SMILES,outcome
1,OCC(F)(F)OC(F)(F)C(F)(F)OC(F)(F)C(F)(F)OC(F)(F)CO,inactive
2,OCC(F)(F)OC(F)(F)C(F)(F)OC(F)(F)C(F)(F)OC(F)(F)F,inactive
3,FC(F)(F)C(F)(C(F)(F)F)C(F)(F)C(F)(F)CC1CO1 (centres undefined),inactive
4,O=C(O)C(F)(F)C(F)(F)C(=O)O,inactive
5,NC(=O)C(F)(F)C(F)(F)F,inactive
6,COC(=O)C(F)(F)C(F)(F)OC(F)(C(F)(F)F)C(F)(F)OC(F)=C(F)F (centres undefined),inactive
7,O=S(=O)(F)C(F)(F)C(F)(F)C(F)(F)C(F)(F)C(F)(F)C(F)(F)C(F)(F)C(F)(F)F,inactive
8,O=C(O)C(F)(F)OC(F)(F)C(F)(F)OC(F)(F)F,inactive
9,O=C(O)C=CC(F)(C(F)(F)F)C(F)(F)F,inactive
10,CC(O)C(F)(F)C(F)(F)F (centres undefined),inactive
11,O=C(O)C(F)(F)OC(F)(F)C(F)(F)OC(F)(F)C(=O)O,inactive
12,OCC(F)(F)OC(F)(F)C(F)(F)OC(F)(F)CO,inactive
13,O=C(O)C(F)(OC(F)(F)C(F)(F)C(F)(F)F)C(F)(F)F (centres undefined),inactive
14,C=CC(=O)OCC(F)(F)C(F)F,inactive
